Test results: PubChem BioAssay
Unmarked numbers belong to inactive results. For some of these results: Entries with a potency or affinity are not part of this list. The source made the active and inactive calls. Unless noted, no rule for the calls is given here.

Experiments:
[1] = antimalarial activity against Dd2 strain (AID 2302;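 active = growth inhibition above 50% at the single 2 µM test dose, taken to imply half-maximal potency below 2 µM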;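 also: 0% = DMSO untreated growth and 100% = chloroquine plus artemisinin killed control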); conditions: P. falciparum Dd2 in RBCs, LDH growth readout, 72 h; at 2 µM; stronger effect = higher value
[2] = human hepatoma cell viability loss – ATP luminescence, cytotoxicity control for P. falciparum antimalarial project, primary screen (AID 2303;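 active = inhibition above 50%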;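 also: 0% = DMSO wells and 100% = digitonin-killed cells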); conditions: HepG2 viability, 24-48 h, at 10 µM, stronger effect = higher value
[3] = molecular target: L-lactate dehydrogenase (Plasmodium falciparum (isolate CDC / Honduras)) (UniProt Q27743); assay: PfLDH activity inhibition – cell lysate, 3D7 strain, counter-screen for P. falciparum growth inhibition project (AID 2304);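 also: 0% = vehicle and 100% = reference inhibitor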; conditions: P. falciparum 3D7 crude extract, LDH APAD/NBT absorbance; at 2 µM; stronger effect = higher value
[4] = inhibition of 3D7 malaria parasite growth – strain 3D7 (AID 2306);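 also: 0% = DMSO wells and 100% = chloroquine plus artemisinin control wells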; conditions: P. falciparum 3D7 erythrocytic growth, LDH absorbance, 72 h; at 2 µM; stronger effect = higher value
[5] = molecular target: Calcium-dependent protein kinase 1 (Plasmodium falciparum (isolate 3D7)) (UniProt P62344); assay: PfCDPK1 kinase inhibitors, biochemical, TCAMS library (AID 1159585; cut-off not given, nearly all actives have IC50 up to about 0.98 µM;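 also: inhibitors leave more ATP so luminescence rises with inhibition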); conditions: recombinant PfCDPK1, Kinase-Glo ATP depletion luminescence
[6] = molecular target: Plasmodium falciparum protein kinase 6 (PK6, PF3D7_1337100) (UniProt Q8IDW1); assay: PfPK6 kinase inhibitors, biochemical, TCAMS library (AID 1159586); conditions: recombinant PfPK6, Kinase-Glo ATP depletion luminescence
[7] = molecular target: Protein kinase 7 (PK7), Plasmodium falciparum 3D7 (PF3D7_0213400) (UniProt Q7YTF7); assay: inhibition of Plasmodium PK7 catalytic activity – biochemical, TCAMS antimalarial set, Kinase-Glo luminescence (AID 1159587); conditions: recombinant PfPK7, Kinase-Glo ATP depletion luminescence
[8] = molecular target: Calcium-dependent protein kinase 4 (Plasmodium falciparum (isolate 3D7)) (UniProt Q8IBS5); assay: PfCDPK4 kinase inhibitors, biochemical, TCAMS library (AID 1159588; cut-off not given, nearly all actives have IC50 up to about 0.91 µM); conditions: recombinant PfCDPK4, Kinase-Glo ATP depletion luminescence
Chain of Calcium-dependent protein kinase 4 (Plasmodium falciparum (isolate 3D7)) (Q8IBS5 whole entry, looked up): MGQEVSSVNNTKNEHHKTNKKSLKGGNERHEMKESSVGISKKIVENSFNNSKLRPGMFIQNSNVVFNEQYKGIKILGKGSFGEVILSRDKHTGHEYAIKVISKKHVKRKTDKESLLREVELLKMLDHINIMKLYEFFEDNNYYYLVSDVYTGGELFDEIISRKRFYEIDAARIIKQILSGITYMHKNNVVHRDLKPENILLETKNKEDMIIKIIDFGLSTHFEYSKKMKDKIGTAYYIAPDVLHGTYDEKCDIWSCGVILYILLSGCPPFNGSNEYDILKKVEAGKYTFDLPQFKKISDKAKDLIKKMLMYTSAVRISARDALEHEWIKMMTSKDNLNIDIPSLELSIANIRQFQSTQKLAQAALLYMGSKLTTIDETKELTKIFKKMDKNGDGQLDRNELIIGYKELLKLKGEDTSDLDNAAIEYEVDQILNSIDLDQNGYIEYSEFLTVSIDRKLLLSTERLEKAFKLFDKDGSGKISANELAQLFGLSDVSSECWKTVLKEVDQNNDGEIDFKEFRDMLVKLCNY

Chain of Protein kinase 7 (PK7), Plasmodium falciparum 3D7 (PF3D7_0213400) (Q7YTF7 1-343): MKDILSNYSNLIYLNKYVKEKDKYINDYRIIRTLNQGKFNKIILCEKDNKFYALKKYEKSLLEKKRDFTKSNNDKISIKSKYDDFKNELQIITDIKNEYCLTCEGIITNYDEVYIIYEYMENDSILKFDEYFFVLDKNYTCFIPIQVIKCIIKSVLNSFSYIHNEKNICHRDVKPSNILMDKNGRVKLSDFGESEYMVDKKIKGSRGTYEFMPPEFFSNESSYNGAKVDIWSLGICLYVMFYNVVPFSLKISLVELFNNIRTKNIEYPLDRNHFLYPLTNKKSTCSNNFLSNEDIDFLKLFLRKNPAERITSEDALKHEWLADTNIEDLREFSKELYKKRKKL
Chain of Plasmodium falciparum protein kinase 6 (PK6, PF3D7_1337100) (Q8IDW1 1-305): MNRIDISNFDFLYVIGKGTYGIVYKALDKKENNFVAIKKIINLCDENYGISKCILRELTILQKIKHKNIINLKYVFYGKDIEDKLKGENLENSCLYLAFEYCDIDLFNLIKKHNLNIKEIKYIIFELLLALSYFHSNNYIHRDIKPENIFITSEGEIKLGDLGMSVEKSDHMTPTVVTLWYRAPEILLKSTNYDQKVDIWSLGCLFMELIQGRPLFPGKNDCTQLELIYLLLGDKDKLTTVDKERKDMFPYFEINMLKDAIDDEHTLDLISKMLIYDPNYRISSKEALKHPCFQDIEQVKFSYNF
Chain of L-lactate dehydrogenase (Plasmodium falciparum (isolate CDC / Honduras)) (Q27743 whole entry, looked up): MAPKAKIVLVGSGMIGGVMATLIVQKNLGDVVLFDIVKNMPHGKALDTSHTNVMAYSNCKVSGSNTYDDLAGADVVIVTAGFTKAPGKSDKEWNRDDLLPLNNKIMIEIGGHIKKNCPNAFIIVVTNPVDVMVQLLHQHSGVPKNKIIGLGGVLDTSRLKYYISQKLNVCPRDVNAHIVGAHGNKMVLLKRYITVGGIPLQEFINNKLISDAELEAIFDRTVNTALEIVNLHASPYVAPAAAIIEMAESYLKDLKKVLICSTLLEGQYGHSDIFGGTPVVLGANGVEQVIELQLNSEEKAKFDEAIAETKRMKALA
Chain of Calcium-dependent protein kinase 1 (Plasmodium falciparum (isolate 3D7)) (P62344 whole entry, looked up): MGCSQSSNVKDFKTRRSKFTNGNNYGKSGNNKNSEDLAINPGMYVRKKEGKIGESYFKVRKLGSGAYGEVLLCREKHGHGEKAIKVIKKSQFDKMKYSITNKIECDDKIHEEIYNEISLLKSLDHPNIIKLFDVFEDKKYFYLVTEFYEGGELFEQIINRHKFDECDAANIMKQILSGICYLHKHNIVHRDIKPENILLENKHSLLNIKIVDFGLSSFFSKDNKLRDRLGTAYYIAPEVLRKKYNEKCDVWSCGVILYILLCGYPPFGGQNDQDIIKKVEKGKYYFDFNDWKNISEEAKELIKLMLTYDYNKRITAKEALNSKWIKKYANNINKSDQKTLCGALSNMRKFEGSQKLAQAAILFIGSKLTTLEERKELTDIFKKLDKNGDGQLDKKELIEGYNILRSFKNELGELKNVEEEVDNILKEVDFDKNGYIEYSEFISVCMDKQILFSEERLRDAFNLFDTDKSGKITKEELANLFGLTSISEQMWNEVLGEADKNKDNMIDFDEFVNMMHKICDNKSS

SMILES | growth inhibition [1] | inhibition [2] | inhibition [3] [%] | growth inhibition [4] | outcome [5] | outcome [6] | outcome [7] | outcome [8]
O=C(NC1CCN(CC2(c3ccccc3)CCCC2)CC1)c1[nH]ncc1Cl | 87% (active) | -3% | 5 | 83% (active) | inactive | inactive | inactive | inactive
CC(C)NCc1cccc(-c2ccc(NC(=O)c3ccc(F)cc3)cc2)c1 | 3% | 7% | -1 | 92% (active) | inactive | inactive | inactive | inactive
CC(CNc1nc(NCC(c2ccccc2)c2ccccc2)c2[nH]cnc2n1)c1ccccc1 (stereo not drawn) | 24% | 5% | -8 | 93% (active) | inactive | inactive | inactive | inactive
CC(=O)Nc1ccc(-c2nc3ccc(-c4nc5ccc(NC(C)=O)cc5[nH]4)cc3[nH]2)cc1 | 99% (active) | -13% | -2 | 99% (active) | inactive | inactive | inactive | inactive
O=C(NCCCCN1CCC(c2ccc3c(c2OCC2CC2)CCCC3)CC1)c1ccc(NC(=O)c2ccc(Cl)cc2)cc1 | 93% (active) | 23% | -4 | 101% (active) | inactive | inactive | inactive | inactive
CCOc1ccc2nc3cc([N+](=O)[O-])ccc3c(N)c2c1 | 100% (active) | 67% (active) | 3 | 99% (active) | inactive | inactive | inactive | inactive
CCn1ccc2c(N3CCCS3(=O)=O)cc(C(=O)N[C@@H](Cc3ccccc3)[C@H](O)CNC(C)(C)c3cccc(OC)c3)cc21 | 98% (active) | 20% | -8 | 99% (active) | inactive | inactive | inactive | inactive
C#CC[C@@H](NC(N)=O)C(=O)O | 0% | 1% | -2 | 97% (active) | inactive | inactive | inactive | inactive
COc1ccc2nccc([C@@H](O)CN3CCC(NC[C@H](Cc4ccccc4)NC(=O)OC(C)(C)C)CC3)c2c1 | 86% (active) | 18% | 6 | 98% (active) | inactive | inactive | inactive | inactive
CCc1cc2c(=O)c(-c3nc(C)cs3)c(N)oc2c(CN2CCCCC2)c1O | 97% (active) | -2% | 0 | 99% (active) | inactive | inactive | inactive | inactive
COC(=O)CCCCOc1c(OC)cc(Cc2cnc(N)nc2N)cc1OC | -2% | -2% | -2 | 93% (active) | inactive | inactive | inactive | inactive
Cc1cc(N[C@@H](Cc2ccccc2)C(=O)NCc2cccc(F)c2)nc(NCCc2cccs2)n1 | 22% | 9% | 2 | 99% (active) | inactive | inactive | inactive | inactive
O=c1cc(NCCCNCc2cccc(C(F)(F)F)c2Cl)[nH]c2ccccc12 | 24% | 0% | -2 | 94% (active) | inactive | inactive | inactive | inactive
CCCCNC(=O)c1cc(CNC2CCCCC2)ccc1-c1cccc(CNCc2ccc(-c3ccccc3)cc2)c1 | 85% (active) | 100% (active) | 0 | 100% (active) | inactive | inactive | inactive | inactive
O=C(Nc1ccc2c(c1)CCNCC2)c1ccc(-c2ccc(Cl)cc2)cc1 | 38% | 71% (active) | 0 | 96% (active) | inactive | inactive | inactive | inactive
O=C(CSc1ccccn1)Nc1c(F)cccc1F | -5% | -2% | 1 | 88% (active) | inactive | inactive | inactive | inactive
Cc1cc2nc(-c3ccc(C(=O)NCc4cccc(C(F)(F)F)c4)cc3)[nH]c2cc1C | 34% | 4% | -9 | 98% (active) | inactive | inactive | inactive | inactive
N#Cc1cccc(-c2cnc(N)c(-c3nc4ccc(S(N)(=O)=O)cc4[nH]3)c2)c1 | 99% (active) | 16% | -5 | 100% (active) | inactive | inactive | inactive | inactive
CC(=O)Nc1cccc(C(=O)Nc2cccc(-c3ccc(-c4nc5c(C)cccc5[nH]4)cc3)c2)c1 | 12% | 29% | -1 | 95% (active) | inactive | inactive | inactive | inactive
CCn1c(=O)c(C(=O)Nc2cc(Cl)c(OC)cc2OC)nc2ccccc21 | 84% (active) | 19% | 6 | 86% (active) | inactive | inactive | inactive | inactive
CCCNC[C@@H](O)[C@H](Cc1ccccc1)NC(=O)c1cc(NCC)cc(N2CCCCS2(=O)=O)c1 | 74% (active) | 0% | -3 | 97% (active) | inactive | inactive | inactive | inactive

SMILES | growth inhibition [1] | inhibition [2] | inhibition [3] [%] | growth inhibition [4] | outcome [5] | outcome [6] | outcome [7] | outcome [8]
c1ccc(COc2ccc(Nc3ncnc4ccc(-c5ccc(CN6CCSCC6)o5)cc34)cc2)cc1 | 4% | 4% | 4 | 94% (active) | inactive | inactive | inactive | inactive
O=C(/C=C/c1cccc2ccccc12)NCCCCCN1CCC(c2c[nH]c3ccccc23)CC1 | 6% | 55% (active) | -1 | 92% (active) | inactive | inactive | inactive | inactive
COc1ccc2nc(N3CCN(C(=O)OC(C)(C)C)CC3)nc(NCCCc3ccccc3)c2c1 | 95% (active) | 9% | -2 | 102% (active) | inactive | inactive | inactive | inactive
N#Cc1ccc2nc(-c3ccccc3)[nH]c2c1 | 1% | 7% | -1 | 95% (active) | inactive | inactive | inactive | inactive
COc1ccc2nccc([C@@H](O)CN3CCC(NCc4cc5cccc6c5n(c4=O)CCC6)CC3)c2c1 | 97% (active) | 33% | 1 | 98% (active) | inactive | inactive | inactive | inactive
NC(=O)c1cccc(C(=O)Nc2ccc(-c3cccc(-c4nc5ccc(F)cc5[nH]4)c3)cc2)c1 | 5% | 45% | -5 | 94% (active) | inactive | inactive | inactive | inactive
COc1ccc(-c2cccc(NC(=O)c3ccccc3)c2)cc1CN1CCCN(C)CC1 | 25% | 22% | -7 | 98% (active) | inactive | inactive | inactive | inactive
CCCS(=O)(=O)c1nc(S(=O)(=O)c2ccc(Cl)cc2)c(N2CCCCC2)s1 | 34% | 3% | -3 | 87% (active) | inactive | inactive | inactive | inactive
CCCCc1cc(NCC)nc(Nc2ccc(OC)cc2)n1 | 32% | 30% | -4 | 85% (active) | inactive | inactive | inactive | inactive
CCOc1cc(C(=O)Nc2ccc3nc(N(CC)CC)cc(C)c3c2)cc(OCC)c1OCC | 9% | 16% | -2 | 98% (active) | inactive | inactive | inactive | inactive
Clc1ccc2c(NCCc3ccccn3)ccnc2c1 | 72% (active) | 13% | -1 | 92% (active) | inactive | inactive | inactive | inactive
Oc1cccc(CNCCCN(Cc2ccccc2)c2ccccc2)c1 | 97% (active) | 7% | -6 | 99% (active) | inactive | inactive | inactive | inactive
OCC1CCN(Cc2ccc(-c3cccc(-c4nc5ccc(F)cc5[nH]4)c3)cc2)CC1 | 25% | 14% | -3 | 100% (active) | inactive | inactive | inactive | inactive
COc1ccc(Nc2ncc3c(-c4cccc(NC(=O)c5ccccc5)c4)c[nH]c3n2)cc1OC | 95% (active) | 54% (active) | -7 | 101% (active) | inactive | inactive | inactive | inactive
O=C(NCC1CC1)C1Cc2c([nH]c3ccc(Br)cc23)C2(CCN(CCc3ccccc3)CC2)N1 (stereo not drawn) | 25% | 14% | 1 | 88% (active) | inactive | inactive | inactive | inactive
COc1ccc2nccc([C@@H](O)CN3CCC(NC(=O)c4ccc(OC)c(N)c4)CC3)c2c1 | 0% | 9% | -3 | 93% (active) | inactive | inactive | inactive | inactive
Cc1c(CCc2cccc(F)c2F)[nH]c2ccccc2c1=O | 90% (active) | 41% | 2 | 91% (active) | inactive | inactive | inactive | inactive
Cc1cc(OC(C)C(=O)N2CCc3ccccc32)ccc1Cl (stereo not drawn) | 54% (active) | 20% | 6 | 89% (active) | inactive | inactive | inactive | inactive
O=C(NCC1CCC(C(=O)O)CC1)c1ccc(/C=C/C(=O)N2CCc3ccccc3C2c2ccc3c(c2)OCO3)cc1 (stereo not drawn) | 17% | 66% (active) | 2 | 91% (active) | inactive | inactive | inactive | inactive
CC(C)[C@H](NC(=O)NC1CCC(CCN2[C@@H]3CC[C@H]2CC(OC(=O)C(CO)c2ccccc2)C3)CC1)C(O)(c1ccccc1)c1ccccc1 (stereo partly drawn) | 4% | 17% | 1 | 90% (active) | inactive | inactive | inactive | inactive
